From PubChem
KDM5B inhibitor: blocks human KDM5B histone demethylase activity. Q9UGL1. KDM5B demethylase, FDH-coupled NADH fluorescence (FDH is formaldehyde dehydrogenase). Potency, µM (titrated, usually from 57.7 µM), most hits filed as inhibitors. 2.6% of 220,000 active; active = well fitted inhibition curve with a large enough effect; also: 0% is about no effect; nearly all actives have a fitted effect of over 70% in size
Target sequence (Q9UGL1 whole entry, looked up): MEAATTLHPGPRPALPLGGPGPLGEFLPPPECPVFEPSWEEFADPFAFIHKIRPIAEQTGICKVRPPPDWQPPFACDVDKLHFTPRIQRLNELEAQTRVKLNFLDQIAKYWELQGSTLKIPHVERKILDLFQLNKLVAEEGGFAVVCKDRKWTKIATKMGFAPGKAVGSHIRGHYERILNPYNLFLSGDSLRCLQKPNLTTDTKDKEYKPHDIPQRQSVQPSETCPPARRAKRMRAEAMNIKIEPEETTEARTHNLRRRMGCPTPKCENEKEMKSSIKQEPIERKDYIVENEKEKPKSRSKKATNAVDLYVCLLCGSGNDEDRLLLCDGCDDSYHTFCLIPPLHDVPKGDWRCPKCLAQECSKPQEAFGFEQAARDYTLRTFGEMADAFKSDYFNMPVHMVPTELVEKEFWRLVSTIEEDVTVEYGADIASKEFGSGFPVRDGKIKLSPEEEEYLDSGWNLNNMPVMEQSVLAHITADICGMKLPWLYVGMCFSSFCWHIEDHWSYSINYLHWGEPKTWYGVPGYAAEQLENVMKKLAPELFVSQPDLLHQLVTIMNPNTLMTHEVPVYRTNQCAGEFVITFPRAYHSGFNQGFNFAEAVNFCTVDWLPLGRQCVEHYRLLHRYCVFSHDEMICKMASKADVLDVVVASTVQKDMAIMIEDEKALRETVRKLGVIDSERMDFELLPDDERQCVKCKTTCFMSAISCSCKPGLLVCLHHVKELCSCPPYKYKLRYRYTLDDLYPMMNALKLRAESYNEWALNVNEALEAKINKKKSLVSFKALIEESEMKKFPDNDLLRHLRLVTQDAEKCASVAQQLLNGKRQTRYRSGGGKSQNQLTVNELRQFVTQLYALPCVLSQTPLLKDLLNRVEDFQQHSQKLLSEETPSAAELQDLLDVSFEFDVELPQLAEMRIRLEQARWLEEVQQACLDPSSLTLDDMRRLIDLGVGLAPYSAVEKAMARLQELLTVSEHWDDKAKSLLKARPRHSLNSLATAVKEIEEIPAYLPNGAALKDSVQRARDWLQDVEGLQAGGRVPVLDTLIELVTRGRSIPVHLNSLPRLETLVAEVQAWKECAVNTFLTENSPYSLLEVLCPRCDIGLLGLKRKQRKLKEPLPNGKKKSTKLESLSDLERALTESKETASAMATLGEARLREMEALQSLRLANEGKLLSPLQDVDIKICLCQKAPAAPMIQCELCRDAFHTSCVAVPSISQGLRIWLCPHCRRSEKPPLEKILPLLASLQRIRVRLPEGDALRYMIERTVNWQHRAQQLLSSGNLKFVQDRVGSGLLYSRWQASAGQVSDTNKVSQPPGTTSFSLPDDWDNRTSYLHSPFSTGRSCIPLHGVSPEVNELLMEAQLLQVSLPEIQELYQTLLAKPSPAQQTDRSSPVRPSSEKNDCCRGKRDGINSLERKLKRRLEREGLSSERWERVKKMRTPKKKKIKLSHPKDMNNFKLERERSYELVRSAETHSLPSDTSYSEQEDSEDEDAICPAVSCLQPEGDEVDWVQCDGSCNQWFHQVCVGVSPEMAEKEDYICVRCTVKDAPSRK
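Measured: NADH fluorescence change, 30 min, RT. System: KDM5BΔAP 200 nM final, H3K4me3 peptide, α-KG, Fe(II), ascorbate, NAD⁺ plus FDH, pH 7.5 HEPES. Compounds: titrated, 10 min pre-incubation with enzyme.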
Active calls of the source: *; i = inactive. This excerpt belongs to a sample that is enriched for hits. Potency is read from the fitted curve at half-maximal effect.

SMILES	KDM5B inhibitor
CC(C)(C(=O)NCc1ccc(CN2CCCC2)cc1)c1ccccc1	i
CCCc1noc(-c2cn(C3CCN(C(=O)c4cccc(N(C)C)c4)CC3)nn2)n1	i
CN(Cc1ccccc1)C(=O)c1ccc2c(c1)CCCN2S(C)(=O)=O	i
Cc1ccc(CNC(=O)c2c(C)noc2-c2ccc3c(c2)OCO3)o1	25µM*
N#Cc1ccccc1COC(=O)c1ccc(Cl)cc1F	i
CN1CCCN(S(=O)(=O)c2ccc(Cl)cc2)c2ccccc21	i
COc1ccc(Cn2c(C3CCN(C(=O)Cc4ccc(Cl)cc4)CC3)n[nH]c2=O)cc1	i
CCOc1ccc(Oc2ccc(Cl)cc2NC(=O)Cn2c(=O)c3c(ncn3C)n(C)c2=O)cc1	i
COc1ccc(-c2cc(C(=O)NC3CCN(C)CC3)c3ccccc3n2)cc1OC	i
N=c1nnc(-c2ccc(Cl)cc2)cn1O	i
Cc1nc2c(s1)C[C@]1(C)CCC([C@H](C)C(=O)N3CCOCC3)[C@H](O)[C@H]1[C@@H]2C (stereo not given in full)	i
CC(C)c1noc(-c2cn(C3CCN(C(=O)c4cccc5[nH]ccc45)CC3)nn2)n1	28µM*
Cc1ccc(-c2nnc3ccc(NCc4cccs4)nn23)nc1	i
CCCC(C)NC(=O)CN(c1ccccc1OC)S(C)(=O)=O (stereo not given)	i
c1cncc(-c2ccnc(NCCCn3nccc3C3CC3)n2)c1	28µM*
O=C(O)CCc1ccc(F)c(F)c1	i
O=C(O)CCCN1CCOCC1	i
O=C(/C=C/c1ccc(-c2cc(Cl)ccc2Cl)o1)c1ccc(Cl)cc1	i
Cc1cc(C(=O)NC(C)c2cccc(OC(F)F)c2)sc1C (stereo not given)	i
O=C(NC1CC1)c1nc(-c2ccc(F)cc2)c2ccccn12	32µM*
CC[C@H]1CN(C(=O)c2ccccc2)CC[C@H]1CC(=O)NCc1ccc(F)cc1	i
COc1cccc(N2C(=O)NC(=NC3CCCCC3)C23CCCN(C(=O)c2ccccc2)C3)c1 (stereo not given)	i
Cc1ccc(NC(=O)N2CCCC(Cn3cnc4cccnc43)C2)c(Cl)c1 (stereo not given)	i
Cc1cc2nc(-c3cccc(NC(=O)COc4ccc([N+](=O)[O-])cc4)c3)oc2cc1C	i
CC(NC(=O)C(C#N)C(=O)/C=C/c1ccccc1)c1ccccc1 (stereo not given)	i
SMILES	KDM5B inhibitor
COc1cc(C(C)=O)ccc1SCC(=O)O	i
Cc1ccc(C2CCCN2C(=O)Nc2ccc(F)c(Cl)c2)cc1 (stereo not given)	i
Cc1cc(C(F)(F)F)n2ncc(C(=O)N3C[C@@H](C)[C@](O)(C4CCC4)C3)c2n1	i
Cc1cccc(N2CCN(c3nc4ccccc4nc3C(=O)OC(C)C)CC2)c1C	i
Cc1cc2c(-c3cccnc3)nc(-c3c(C)noc3C)cc2[nH]1	28µM*
Cc1cccc(C(=O)NC2CCN(c3cnn(C)c(=O)c3)CC2)c1	i
N#Cc1cccc(C(=O)N(Cc2cccs2)C2CC2)c1	i
O=C(c1c(F)cccc1F)N1CCC(CN2CCOCC2)CC1	i
O=C(Nc1nc2ccccc2s1)C1CC(=O)N(c2n[nH]c3cccc(F)c23)C1 (stereo not given)	i
CC(Oc1cccc(Cl)c1)C(=O)NCCc1cccs1 (stereo not given)	i
CCCCN(Cc1ccccc1)c1ccc(C(=O)O)cc1NS(=O)(=O)c1ccc(C(C)=O)cc1	i
C/C(=N/Nc1ccccc1C(F)(F)F)c1cc(Cl)ccc1Cl	i
Cc1cc(NC(=O)CCn2cnc3c2c(=O)n(C)c(=O)n3C)ccc1Br	i
O=C(CCc1nc2ccccc2s1)N[C@H](c1ccccn1)C1CC(O)C1 (stereo not given in full)	i
Cc1noc(-c2cccn3c(CNC(=O)Cc4c[nH]c5ccccc45)nnc23)n1	i
COCCN(CCOC)C(=O)c1ccc(Cl)cc1F	i
CCCCN(C)C(=O)Cn1nc(C)c2sc(-c3ccccc3)nc2c1=O	28µM*
CN(c1ccccc1)c1ccc(C(=N)N)cc1	i
O=C(CCc1c[nH]c2ccccc12)NC1CCc2nn(CC3CC3)c(=O)n2CC1 (stereo not given)	i
Cc1nc(CCN(C)c2nc(C3CCCC3)nc3c2cnn3C)no1	i
COc1ncccc1-c1nccc2c(=O)cc(N(C)C)oc12	35µM*
O=C(NCCc1nc(-c2cccnc2)no1)C1CC2(CCNCC2)CN1 (stereo not given)	i
O=C(NCc1ccc(Cl)cc1)c1nc(Cc2c[nH]c3ccccc23)no1	i
O=C(c1nc2sccn2c1Br)N1CCC(N2CCCCC2)CC1	i
CN(CC(=O)NC(=O)NC1CCCCC1)C(c1ccccc1)c1ccccc1	i
SMILES	KDM5B inhibitor
Cc1ccc(-c2cccc(CN)c2)cc1Cl	i
CCC(C(=O)Nc1ccc(N(C)C)cc1)n1nnc2ccccc2c1=O (stereo not given)	i
COc1cccc(-c2cc(-c3ccc(OC)nc3)c3cncn3c2)c1	32µM*
CNc1nc(-c2ccccc2)c(C(=O)Nc2ccccc2)s1	i
O=C(Nc1cc(C(F)(F)F)ccc1C(=O)O)c1ccccc1Cl	i
COc1ccc(CO/N=C/c2cc(OC)c(OC)c(OC)c2)cc1F	i
CC1CCC(NC(=O)c2cc(Sc3ccc(F)cc3)nc3ccccc23)CC1 (stereo not given)	i
CC(NC(=O)c1cc(-c2ccco2)nc2ccccc12)C(=O)NCc1ccccc1 (stereo not given)	i
Cc1ccsc1C(=O)N1CCCn2cc(-c3ccccc3)nc21	i
Cc1cnc2c(C(=O)N[C@H](C3CCNCC3)C3CC(O)C3)cnn2c1 (stereo not given in full)	32µM*
Cc1cc(CN2CCC3(CC2)CN(c2ncccn2)CC3CO)n(C)n1 (stereo not given)	32µM*
O=C(O)CCCC(=O)N1CCN2C(=O)c3cc(-c4ccco4)ccc3NC(=O)[C@@H]2C1	40µM*
Cc1noc(C)c1-c1cc2cc(CN(C)C)oc2c(Nc2cccnc2)n1	28µM*
CC(C)Cn1c(Cn2cccn2)nc2cc(NC(=O)c3ccccc3)ccc21	i
COc1cc(C(=O)Nc2ccccc2C(=O)NCc2cccnc2)cc(OC)c1OC	i
O=C(NCCOc1ccccc1)c1ccc2c(c1)OCCN(CCC(F)(F)F)C2	i
O=C1NCc2ccccc2CC12CCCN(Cc1ccc(Cl)cc1)C2 (stereo not given)	i
COc1ccc(-c2cc3nc4c(c(=O)n3[nH]2)CN(C(=O)Cc2ccccc2)CC4)cc1	28µM*
COc1ccc(CSc2nc3ncccc3[nH]2)cc1	i
O=C(NCc1ccco1)c1cc2c(s1)CCN(C(=O)c1ccc(Cl)cc1)C2	i
COc1ccccc1-c1nc(C(=O)NCCc2ccc(Cl)cc2)n2ccncc12	79µM*
Clc1ccc(Oc2cccc(CN3CCN(C4CCNC4)CC3)c2)cc1 (stereo not given)	16µM*
NC(=O)C(Oc1cc(Cl)ccc1Cl)c1ccc(F)cc1 (stereo not given)	i
Cc1ccc(CNC(=O)N2CCCCCCNC(=O)[C@@H]3C[C@@H](C(=O)NCCc4cnc[nH]4)C[C@@H]32)cc1	i
CCc1cc2c(=O)c(-c3nncn3-c3ccccc3)coc2cc1OCC(=O)NCC(=O)O	i
